According to the supplement of paper PMC10849652:
Of roughly 7,900 targets only a part is listed; those with a hit were picked by preference. About 0.6% of all pairs of compound and target were hits. A number with no mark means an inactive call.

Tests used:
Experiment in all cases: log2 fold change, soluble protein after heating vs DMSO (PISA); higher = thermal stabilisation; K562 cells, 10 uM, 30 min; active = over 0.2 and 3.5 SD of the protein, either way, in both replicates (recomputed)
[1] = compound: CC1=C(C=C(C=C1)NC(=O)C2=CC(=CC=C2)C(C)(C)C#N)NC3=CC4=C(C=C3)N=CN(C4=O)C
Outline: (§1)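 K562 cells at 2×10^6 cells/mL were treated for 30 min with 10 μM compound, and aliquots were heated for 3 min over 48°C-58°C before pooling. Extraction used PBS with 0.5% NP-40 at 4°C, and soluble protein was the supernatant after 21,000xg for 90 min, measured by TMTpro 16plex LC-MS/MS with channel sums equalised. Thermal stability values, relative to control samples and from duplicates, are log2 fold changes.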

[2] = compound: CC1=C(C=C(C=C1)NC(=O)C2=CC(=CC=C2)N(C)C)NC(=O)C3=CC=C(C=C3)O
Outline: as §1

[3] = compound: CC1=CC=C(C=C1)SC2=C3C=C(SC3=CN=C2)C(=O)N
Outline: as §1

[4] = compound: CC1=NC(=CC=C1)C2=C(N=C(N2)C(C)(C)C)C3=CC4=NC=CN=C4C=C3
Outline: as §1

[5] = compound: CCCCN(Cc1ccc(C(=O)NO)cc1)C(=O)Nc1ccccc1 [Nexturastat A]
Outline: as §1

[6] = compound: CCCS(=O)(=O)Nc1ccc(F)c(C(=O)c2c[nH]c3ncc(-c4ccc(Cl)cc4)cc23)c1F [vemurafenib]
Outline: as §1

[7] = compound: CCCS(=O)(=O)Nc1ccc(F)c(C(=O)c2c[nH]c3ncc(Cl)cc23)c1F
Outline: as §1

[8] = compound: CCCc1cc(C)[nH]c(=O)c1CNC(=O)c1cc(-c2ccnc(N3CCN(C)CC3)c2)cc2c1cnn2C(C)C
Outline: as §1

[9] = compound: CCN(CC)Cc1ccc2cc(COC(=O)Nc3ccc(C(=O)NO)cc3)ccc2c1 [givinostat]
Outline: as §1

[10] = compound: CCN(CCCOc1ccc2c(Nc3cc(CC(=O)Nc4cccc(F)c4)[nH]n3)ncnc2c1)CCOP(=O)(O)O [barasertib]
Outline: as §1

[11] = compound: CC[C@@H]1C(=O)N(C)c2cnc(Nc3ccc(C(=O)NC4CCN(C)CC4)cc3OC)nc2N1C1CCCC1
Outline: as §1

[12] = compound: CC[C@@H]1C(=O)N(C)c2cnc(Nc3ccc(C(=O)N[C@H]4CC[C@H](N5CCN(CC6CC6)CC5)CC4)cc3OC)nc2N1C(C)C [volasertib]
Outline: as §1

[13] = compound: CC[C@H](C)N1C=C(C2=C(C=C(C=C21)C3=CN=C(C=C3)N4CCNCC4)C(=O)NCC5=C(C=C(NC5=O)C)C)C
Outline: as §1

[14] = compound: CC[C@H](C)[C@@H](C(=O)N[C@@H]([C@@H](C)O)C(=O)N[C@@H](CC(C)C)C(=O)[C@]1(CO1)C)NC(=O)[C@H]([C@@H](C)CC)N(C)C(=O)C [epoxomicin]
Outline: as §1

[15] = compound: CCn1c(C(=O)N(C2CC2)C2CC2)cc2c3c(ncn3C)c(Nc3cc(C)n(C)n3)nc21
Outline: as §1

[16] = compound: CCn1cc(-c2ccnc3[nH]c(-c4cccc(CN(C)C)c4)cc23)c(-c2ccc(NC(=O)N(C)C)cc2)n1
Outline: as §1

[17] = compound: CN(C)CC(=O)Nc1ccc2[nH]c(=O)c3ccccc3c2c1
Outline: as §1

[18] = compound: CN(CCOC1=CC=C(C=C1)C[C@H]2C(=O)NC(=O)S2)C3=CC=CC=N3 (racemic) [rosiglitazone]
Outline: as §1

[19] = compound: CN1C2=C(C3=C1C(=O)N(N=C3)CC4=CC(=CC=C4)N)SC(=C2)S(=O)C
Outline: as §1

[20] = compound: CN1CCC(CNc2ccc3ncc(-c4cccc(OC(F)(F)F)c4)n3n2)CC1
Outline: as §1

Chain of UniProt Q92890 (Q92890 whole entry, looked up): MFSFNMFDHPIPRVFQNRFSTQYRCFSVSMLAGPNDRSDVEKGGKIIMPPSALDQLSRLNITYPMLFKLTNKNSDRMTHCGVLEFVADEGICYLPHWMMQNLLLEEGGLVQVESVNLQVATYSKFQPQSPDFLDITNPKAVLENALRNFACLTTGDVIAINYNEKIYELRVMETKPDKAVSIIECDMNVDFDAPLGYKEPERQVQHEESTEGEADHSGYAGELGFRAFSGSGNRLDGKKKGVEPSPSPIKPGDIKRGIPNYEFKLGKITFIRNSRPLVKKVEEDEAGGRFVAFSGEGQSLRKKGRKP
Chain of UniProt Q16763 (Q16763 whole entry, looked up): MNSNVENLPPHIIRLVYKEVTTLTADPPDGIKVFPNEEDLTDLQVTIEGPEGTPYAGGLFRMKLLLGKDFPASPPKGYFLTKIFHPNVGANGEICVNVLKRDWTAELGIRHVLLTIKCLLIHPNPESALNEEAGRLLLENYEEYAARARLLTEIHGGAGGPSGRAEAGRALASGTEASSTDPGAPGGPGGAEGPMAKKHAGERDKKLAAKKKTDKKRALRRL
Chain of UniProt Q01081 (Q01081 whole entry, looked up): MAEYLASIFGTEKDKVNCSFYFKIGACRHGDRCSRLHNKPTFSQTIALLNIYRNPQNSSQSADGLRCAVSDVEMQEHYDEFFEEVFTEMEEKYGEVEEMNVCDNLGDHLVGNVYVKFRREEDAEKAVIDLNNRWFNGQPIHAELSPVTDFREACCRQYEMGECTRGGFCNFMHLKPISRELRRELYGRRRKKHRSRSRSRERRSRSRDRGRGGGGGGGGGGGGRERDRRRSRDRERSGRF
Chain of UniProt Q5VIR6 (Q5VIR6 whole entry, looked up): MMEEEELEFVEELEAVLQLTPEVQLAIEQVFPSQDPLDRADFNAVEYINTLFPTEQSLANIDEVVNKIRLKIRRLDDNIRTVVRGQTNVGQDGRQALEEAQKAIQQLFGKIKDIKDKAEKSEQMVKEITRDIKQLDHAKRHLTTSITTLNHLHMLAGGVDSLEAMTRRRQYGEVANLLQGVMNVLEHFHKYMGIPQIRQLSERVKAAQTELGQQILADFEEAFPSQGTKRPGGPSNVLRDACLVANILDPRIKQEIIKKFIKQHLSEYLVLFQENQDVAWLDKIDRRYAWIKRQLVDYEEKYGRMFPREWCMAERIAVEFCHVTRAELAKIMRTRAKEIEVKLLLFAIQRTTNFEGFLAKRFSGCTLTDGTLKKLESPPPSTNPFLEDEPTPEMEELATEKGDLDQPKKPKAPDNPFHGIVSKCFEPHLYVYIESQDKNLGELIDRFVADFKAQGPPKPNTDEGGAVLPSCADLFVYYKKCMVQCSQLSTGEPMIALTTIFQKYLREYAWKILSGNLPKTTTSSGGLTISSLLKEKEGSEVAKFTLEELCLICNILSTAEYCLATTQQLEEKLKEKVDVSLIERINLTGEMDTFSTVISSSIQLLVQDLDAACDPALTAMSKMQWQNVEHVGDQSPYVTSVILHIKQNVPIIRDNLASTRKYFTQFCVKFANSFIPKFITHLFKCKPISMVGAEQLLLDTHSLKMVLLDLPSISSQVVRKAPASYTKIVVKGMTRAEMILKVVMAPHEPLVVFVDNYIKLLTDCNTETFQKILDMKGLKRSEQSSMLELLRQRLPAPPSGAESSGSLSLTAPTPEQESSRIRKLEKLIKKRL
Chain of UniProt A3KMH1 (A3KMH1 whole entry, looked up): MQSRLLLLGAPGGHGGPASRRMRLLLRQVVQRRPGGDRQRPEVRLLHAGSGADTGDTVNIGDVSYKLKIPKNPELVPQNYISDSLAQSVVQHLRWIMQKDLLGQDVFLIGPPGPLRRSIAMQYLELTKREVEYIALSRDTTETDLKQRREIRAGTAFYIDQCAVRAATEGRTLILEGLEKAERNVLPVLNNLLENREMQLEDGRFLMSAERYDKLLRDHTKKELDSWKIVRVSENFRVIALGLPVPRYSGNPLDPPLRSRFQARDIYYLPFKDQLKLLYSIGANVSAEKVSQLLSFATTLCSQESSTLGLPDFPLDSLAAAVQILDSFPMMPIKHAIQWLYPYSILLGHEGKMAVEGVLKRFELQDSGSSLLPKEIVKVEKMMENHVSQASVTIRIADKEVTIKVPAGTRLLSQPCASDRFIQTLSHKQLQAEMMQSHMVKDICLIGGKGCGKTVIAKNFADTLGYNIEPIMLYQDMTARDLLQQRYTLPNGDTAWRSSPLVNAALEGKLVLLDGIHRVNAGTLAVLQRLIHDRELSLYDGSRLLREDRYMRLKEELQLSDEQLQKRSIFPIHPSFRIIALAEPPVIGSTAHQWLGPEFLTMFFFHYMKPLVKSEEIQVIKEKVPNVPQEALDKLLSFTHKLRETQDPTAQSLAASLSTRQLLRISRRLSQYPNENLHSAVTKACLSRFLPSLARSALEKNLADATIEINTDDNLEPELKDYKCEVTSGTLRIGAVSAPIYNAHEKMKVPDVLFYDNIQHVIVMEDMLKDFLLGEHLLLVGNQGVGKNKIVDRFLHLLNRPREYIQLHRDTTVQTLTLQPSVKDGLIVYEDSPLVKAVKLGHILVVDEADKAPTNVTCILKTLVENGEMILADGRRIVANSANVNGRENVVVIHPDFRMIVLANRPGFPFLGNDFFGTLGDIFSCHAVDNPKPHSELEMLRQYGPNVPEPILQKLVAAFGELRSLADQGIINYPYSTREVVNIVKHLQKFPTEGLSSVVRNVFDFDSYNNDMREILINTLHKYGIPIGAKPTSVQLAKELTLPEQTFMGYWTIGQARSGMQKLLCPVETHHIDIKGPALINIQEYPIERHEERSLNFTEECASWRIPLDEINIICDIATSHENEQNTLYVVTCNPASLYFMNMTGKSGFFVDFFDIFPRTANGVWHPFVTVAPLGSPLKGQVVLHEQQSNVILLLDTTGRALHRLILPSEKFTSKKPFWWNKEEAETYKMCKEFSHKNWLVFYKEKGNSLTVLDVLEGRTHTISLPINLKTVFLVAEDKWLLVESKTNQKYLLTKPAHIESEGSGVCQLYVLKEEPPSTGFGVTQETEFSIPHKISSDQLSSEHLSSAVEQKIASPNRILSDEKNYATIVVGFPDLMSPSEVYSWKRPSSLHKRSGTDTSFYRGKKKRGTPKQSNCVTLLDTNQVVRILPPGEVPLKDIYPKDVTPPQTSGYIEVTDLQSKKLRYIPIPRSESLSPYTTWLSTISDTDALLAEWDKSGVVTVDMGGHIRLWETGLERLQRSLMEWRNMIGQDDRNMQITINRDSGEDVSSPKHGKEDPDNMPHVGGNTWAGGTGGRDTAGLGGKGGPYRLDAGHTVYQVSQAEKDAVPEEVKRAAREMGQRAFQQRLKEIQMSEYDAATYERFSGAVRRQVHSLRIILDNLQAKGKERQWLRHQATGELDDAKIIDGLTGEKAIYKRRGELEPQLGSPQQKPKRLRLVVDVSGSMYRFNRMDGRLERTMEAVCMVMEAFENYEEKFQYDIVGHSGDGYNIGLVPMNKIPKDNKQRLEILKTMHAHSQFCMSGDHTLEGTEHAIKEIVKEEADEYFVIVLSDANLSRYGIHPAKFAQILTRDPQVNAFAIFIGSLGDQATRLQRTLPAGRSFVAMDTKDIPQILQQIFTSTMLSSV
Chain of UniProt P26368 (P26368 whole entry, looked up): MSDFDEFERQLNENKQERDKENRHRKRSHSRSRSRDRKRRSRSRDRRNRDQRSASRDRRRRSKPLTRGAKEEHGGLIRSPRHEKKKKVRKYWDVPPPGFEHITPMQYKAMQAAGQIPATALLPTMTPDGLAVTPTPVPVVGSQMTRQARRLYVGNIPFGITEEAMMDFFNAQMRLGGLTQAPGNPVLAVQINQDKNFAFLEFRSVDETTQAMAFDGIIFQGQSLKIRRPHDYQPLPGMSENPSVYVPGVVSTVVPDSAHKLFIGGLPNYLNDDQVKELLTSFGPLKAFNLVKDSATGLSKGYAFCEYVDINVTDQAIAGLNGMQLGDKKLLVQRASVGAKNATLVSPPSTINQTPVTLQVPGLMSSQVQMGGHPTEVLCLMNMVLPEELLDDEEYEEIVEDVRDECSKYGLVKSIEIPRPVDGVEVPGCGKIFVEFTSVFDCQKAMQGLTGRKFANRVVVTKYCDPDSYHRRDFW
Chain of UniProt O60784 (O60784 whole entry, looked up): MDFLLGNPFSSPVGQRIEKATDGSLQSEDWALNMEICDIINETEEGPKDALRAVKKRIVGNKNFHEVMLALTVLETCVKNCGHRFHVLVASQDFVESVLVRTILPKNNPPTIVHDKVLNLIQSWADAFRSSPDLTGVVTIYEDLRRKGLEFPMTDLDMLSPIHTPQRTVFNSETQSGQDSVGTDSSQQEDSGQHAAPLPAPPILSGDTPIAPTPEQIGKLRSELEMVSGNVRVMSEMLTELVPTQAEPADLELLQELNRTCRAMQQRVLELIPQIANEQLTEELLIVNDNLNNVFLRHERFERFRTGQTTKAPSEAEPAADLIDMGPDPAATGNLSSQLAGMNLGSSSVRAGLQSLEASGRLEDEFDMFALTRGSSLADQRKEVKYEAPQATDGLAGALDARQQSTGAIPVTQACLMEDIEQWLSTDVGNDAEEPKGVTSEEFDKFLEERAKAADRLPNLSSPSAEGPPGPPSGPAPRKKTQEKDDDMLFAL
Chain of UniProt Q8N4H5 (Q8N4H5 whole entry, looked up): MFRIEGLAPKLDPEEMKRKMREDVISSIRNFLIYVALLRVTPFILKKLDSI
Chain of UniProt Q8TBZ6 (Q8TBZ6 whole entry, looked up): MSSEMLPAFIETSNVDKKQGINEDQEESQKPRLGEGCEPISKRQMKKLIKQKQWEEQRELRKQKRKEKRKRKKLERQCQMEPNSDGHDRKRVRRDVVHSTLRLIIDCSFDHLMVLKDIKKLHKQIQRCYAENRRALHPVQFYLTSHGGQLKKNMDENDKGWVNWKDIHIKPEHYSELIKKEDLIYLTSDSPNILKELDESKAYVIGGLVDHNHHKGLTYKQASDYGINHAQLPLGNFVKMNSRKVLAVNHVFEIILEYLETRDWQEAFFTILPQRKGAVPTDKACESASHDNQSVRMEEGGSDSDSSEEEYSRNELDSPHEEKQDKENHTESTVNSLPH

| Target | log2 fold change [1] | log2 fold change [2] | log2 fold change [3] | log2 fold change [4] | log2 fold change [5] | log2 fold change [6] | log2 fold change [7] | log2 fold change [8] | log2 fold change [9] | log2 fold change [10] | log2 fold change [11] | log2 fold change [12] | log2 fold change [13] | log2 fold change [14] | log2 fold change [15] | log2 fold change [16] | log2 fold change [17] | log2 fold change [18] | log2 fold change [19] | log2 fold change [20] |
| --- | --- | --- | --- | --- | --- | --- | --- | --- | --- | --- | --- | --- | --- | --- | --- | --- | --- | --- | --- | --- |
| UBE2S (UniProt Q16763) | 0.024 | -0.015 | 0.004 | 0.009 | 0.057 | 0.013 | 0.049 | -0.007 | 0.044 | 0.03 | -0.025 | -0.214 (active) | 0.005 | 0.195 | -0.009 | 0.015 | 0.048 | -0.004 | -0.048 | 0.024 |
| VPS53 isoform 4 (UniProt Q5VIR6) | -0.037 | -0.053 | 0.01 | -0.031 | 0.022 | 0.046 | 0.003 | 0.03 | 0.045 | 0.045 | -0.095 | -0.358 (active) | 0.033 | 0.041 | -0.094 | 0.022 | 0.007 | 0.023 | 0.016 | -0.128 |
| UBE4A isoform 2 (UniProt Q14139) | -0.064 | -0.058 | -0.029 | 0.01 | 0.061 | 0.048 | 0.097 | 0.021 | 0.073 | 0.065 | -0.126 | -0.584 (active) | 0.123 | 0.087 | -0.114 | -0.055 | 0.053 | 0.05 | 0.159 | -0.436 (active) |
| U2AF2 (UniProt P26368) | -0.076 | 0.005 | -0.066 | 0.047 | -0.048 | 0.031 | 0.001 | -0.028 | 0.002 | -0.015 | -0.057 | -0.231 (active) | 0.039 | -0.024 | 0.029 | 0 | 0.002 | 0.003 | 0 | -0.307 (active) |
| USP14 (UniProt P54578) | 0.023 | -0.018 | 0.01 | 0.034 | -0.069 | 0.021 | 0.093 | 0.012 | -0.006 | 0.032 | -0.08 | -0.197 | 0.053 | 0.106 | -0.005 | -0.011 | 0.003 | 0.007 | -0.082 | -0.072 |
| TRMT10A (UniProt Q8TBZ6) | 0.006 | -0.004 | 0.063 | 0.031 | -0.079 | 0.014 | -0.017 | -0.011 | -0.004 | -0.019 | 0.016 | -0.013 | 0.033 | 0.003 | -0.026 | -0.037 | 0.047 | 0.034 | -0.135 | -0.075 |
| TOM1 isoform 2 (UniProt O60784) | 0.17 | 0.026 | 0.02 | 0.051 | -0.028 | 0.17 | 0.041 | 0 | 0.013 | -0.01 | -0.056 | -0.196 | 0.037 | -0.035 | -0.018 | -0.082 | 0.026 | 0.001 | 0.006 | -0.274 |
| VWA8 (UniProt A3KMH1) | -0.07 | 0.042 | 0.023 | 0.019 | -0.059 | 0.034 | 0.011 | 0.032 | 0.025 | 0.022 | -0.027 | -0.071 | 0.048 | -0.005 | 0.002 | -0.094 | 0.056 | 0.024 | -0.01 | -0.034 |
| VPS16 (UniProt Q9H269) | 0.023 | 0.011 | 0.032 | -0.013 | 0.038 | 0.017 | 0.109 | 0 | 0.075 | -0.086 | -0.244 | -0.671 (active) | 0.042 | 0.045 | 0.003 | -0.072 | 0.083 | 0.113 | 0.026 | -0.316 |
| TOMM5 isoform 2 (UniProt Q8N4H5) | -0.009 | 0.367 | 0.005 | 0.084 | 0.025 | 0 | -0.011 | 0.141 | -0.029 | 0.03 | -0.003 | -0.032 | -0.049 | 0.538 (active) | 0.05 | 0.039 | -0.046 | -0.017 | 0.041 | 0.116 |
| UFD1 isoform 1 (UniProt Q92890) | 0.02 | -0.025 | 0.037 | 0.106 | 0.015 | 0 | 0.018 | -0.015 | 0.032 | -0.011 | -0.009 | 0.021 | 0.008 | 0.063 | -0.021 | 0.063 | 0.003 | 0.008 | -0.045 | -0.015 |
| U2AF1 isoform 2 (UniProt Q01081) | -0.011 | -0.078 | -0.01 | 0.091 | 0.011 | 0.074 | 0.071 | -0.009 | 0.022 | 0.009 | -0.217 | -0.57 (active) | 0.051 | -0.02 | 0.015 | -0.015 | 0.071 | -0.007 | -0.021 | -0.036 |
